Records with an inconclusive call do not appear. Activity calls are given as the source filed them. Unless noted, calls follow the shape of the full dose curve.

A short description of test [1]: qHTS profiling of the MIPE4 collection as inhibitors of Plasmodium falciparum (3D7) proliferation (AID 743344; call rule not given here;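 also: scaled between DMSO vehicle wells and 0.29 µM artemisinin as full inhibition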). Particulars: P. falciparum 3D7 in erythrocytes, SYBR Green DNA fluorescence, 72 h; at 28.5 µM unless noted. The method, boiled down: (§1)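 Parasite DNA was quantified by SYBR Green I fluorescence (ex 485, em 535 nm) after overnight lysis in saponin/Triton buffer at room temperature. Cultures at 0.3% parasitemia and 2.5% hematocrit were first exposed to compound for 72 h at 37 C; signals were normalised to artemisinin (0.29 uM) and vehicle wells.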

Test [2] can be described thus: qHTS profiling of the MIPE4 collection as inhibitors of Plasmodium falciparum (DD2) proliferation (AID 743345; call rule not given here). Particulars: P. falciparum Dd2 in erythrocytes, SYBR Green DNA, 72 h; at 28.5 µM unless noted. The method, boiled down:
as §1

The nature of test [3]: qHTS profiling of the MIPE4 collection as inhibitors of Plasmodium falciparum (DD2) proliferation (Rep 2) (AID 743346; call rule not given here). Particulars: P. falciparum Dd2 in erythrocytes, SYBR Green DNA, 72 h; at 28.5 µM unless noted. The method in brief:
as §1

Test [4] is described as follows: qHTS profiling of the MIPE4 collection as inhibitors of Plasmodium falciparum (HB3) proliferation (AID 743347; call rule not given here;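 also: plate controls were DMSO vehicle wells for no effect and artemisinin wells for full effect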). Particulars: P. falciparum HB3 in erythrocytes, SYBR Green DNA, 72 h; at 28.5 µM unless noted. The method, boiled down: as §1
(In general: qHTS replaces the single test concentration by a dilution series.)

The nature of test [5]: qHTS for Inhibitors of the Functional Ribonucleoprotein Complex (vRNP) of Lassa (LASV) Arenavirus: LASV Primary Screen - GLuc reporter signal (AID 1347082; calls by dose curve; tested in HEK293 reporter line; also: % is scaled to controls: 0 for no effect and ±100 for the full control effect; nearly all actives have a fitted effect of over 60% in size).
Test [6] in a line: qHTS for Inhibitors of the Functional Ribonucleoprotein Complex (vRNP) of Lassa (LASV) Arenavirus: Viability assay - alamar blue signal for LASV Primary Screen (AID 1347083; calls by dose curve; tested in HEK293 reporter line; also: % is scaled to controls: 0 for no effect and ±100 for the full control effect; nearly all actives have a fitted effect of over 80% in size).
A short description of test [7]: qHTS for Inhibitors of the Functional Ribonucleoprotein Complex (vRNP) of Lymphocytic Choriomeningitis Arenaviruses (LCMV): Viability assay - alamar blue signal for LCMV Primary Screen (AID 1347085; calls by dose curve; tested in HEK293 reporter line; also: % is scaled to controls: 0 for no effect and ±100 for the full control effect; nearly all actives have a fitted effect of over 80% in size).
Test [8] deals with Nucleoprotein (Lymphocytic choriomeningitis virus (strain Armstrong)) (UniProt P09992). Briefly: qHTS for Inhibitors of the Functional Ribonucleoprotein Complex (vRNP) of Lymphocytic Choriomeningitis Arenaviruses (LCMV): LCMV Primary Screen - GLuc reporter signal (AID 1347086). Also: % is scaled to controls: 0 for no effect and ±100 for the full control effect; nearly all actives have a fitted effect of over 70% in size.
Chain of Nucleoprotein (Lymphocytic choriomeningitis virus (strain Armstrong)) (P09992 whole entry, looked up): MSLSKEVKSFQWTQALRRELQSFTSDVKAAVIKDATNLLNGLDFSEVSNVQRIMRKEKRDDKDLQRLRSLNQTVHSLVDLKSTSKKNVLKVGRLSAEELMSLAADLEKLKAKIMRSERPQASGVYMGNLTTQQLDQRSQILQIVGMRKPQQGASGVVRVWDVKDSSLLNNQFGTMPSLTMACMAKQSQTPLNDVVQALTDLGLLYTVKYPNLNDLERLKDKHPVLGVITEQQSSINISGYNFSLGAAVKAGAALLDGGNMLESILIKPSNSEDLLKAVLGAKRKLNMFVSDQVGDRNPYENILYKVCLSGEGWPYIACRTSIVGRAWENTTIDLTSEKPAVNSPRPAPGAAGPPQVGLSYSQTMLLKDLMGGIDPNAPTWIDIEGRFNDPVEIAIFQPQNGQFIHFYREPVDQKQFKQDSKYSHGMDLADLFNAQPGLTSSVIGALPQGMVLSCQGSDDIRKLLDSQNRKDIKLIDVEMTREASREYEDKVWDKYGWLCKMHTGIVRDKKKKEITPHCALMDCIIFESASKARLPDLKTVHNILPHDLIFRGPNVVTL
Test [9] is described as follows: Primary qHTS for inhibitors of SARS-S pseudo-typed particle cell entry (AID 1479145). Also: nearly all actives have a fitted effect of over 45% in size. As to activity change, negative = inhibition: % is scaled to controls: 0 for no effect and ±100 for the full control effect.
A short description of test [10]: Primary qHTS for Huh7 cytotoxicity: counterscreen for inhibitors of MERS-S pseudotyped particle cell entry (AID 1479147). Particulars: outcome: dose series up to 57.1 µM unless noted.
The nature of test [11]: Primary qHTS for inhibitors of MERS-S pseudo-typed particle cell entry (AID 1479149). Also: nearly all actives have a fitted effect of over 60% in size.
Test [12] can be described thus: Primary qHTS for Vero E6 cytotoxicity: counterscreen for inhibitors of SARS-S pseudo-typed particle cell entry (AID 1479150). As to activity change, negative = cytotoxicity: % is scaled to controls: 0 for no effect and ±100 for the full control effect. Particulars: outcome: dose series up to 57.1 µM unless noted.
In test [13] the target is Alpha-galactosidase (Coffea arabica) (UniProt Q42656). In words: Counterscreen for Glucocerebrosidase Inhibitors: qHTS Assay for Coffee Bean alpha-Galactosidase at pH 4.5 (AID 957; active = well fitted curve in the direction sought with a large enough effect; an effect the other way counts as inactive or inconclusive;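 also: plate controls were enzyme alone for no effect and no enzyme for full effect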). The method, boiled down: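 Enzyme is added first (2 nM final), then compounds titrated from 0.7 nM to 77 uM, then 80 uM 4-methylumbelliferyl alpha-D-galactopyranoside; after 20 min at room temperature a pH 10 NaOH/glycine stop precedes fluorescence reading at 365/440 nm.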
Chain of Alpha-galactosidase (Coffea arabica) (Q42656 whole entry, looked up): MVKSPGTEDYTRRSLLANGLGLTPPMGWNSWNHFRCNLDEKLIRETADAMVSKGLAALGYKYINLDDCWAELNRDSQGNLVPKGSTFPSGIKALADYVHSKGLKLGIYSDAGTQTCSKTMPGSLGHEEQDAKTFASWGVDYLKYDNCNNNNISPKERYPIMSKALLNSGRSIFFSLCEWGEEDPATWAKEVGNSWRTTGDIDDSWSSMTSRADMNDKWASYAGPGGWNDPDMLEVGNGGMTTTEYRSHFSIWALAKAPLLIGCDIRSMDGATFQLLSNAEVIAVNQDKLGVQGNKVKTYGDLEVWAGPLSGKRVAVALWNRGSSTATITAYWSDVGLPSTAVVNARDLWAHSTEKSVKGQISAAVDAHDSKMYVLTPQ
Background: The purpose of a counterscreen is to sort out artefacts and off-target activity.

Test [14] in a line: Validation screen for inhibitors of Lassa infection (AID 463096). Also: % is scaled to controls: 0 for no effect and ±100 for the full control effect.
The nature of test [15]: Inducers of the Endoplasmic Reticulum Stress Response (ERSR) in human glioma: Validation (AID 504836; active = well fitted curve in the direction sought with a large enough effect; an effect the other way counts as inactive or inconclusive; also: 0% is about no effect). The method in brief:
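Stably transfected U87-MG human glioma cells carrying a GRP78-based luminescent sensor were seeded at 1000 cells/well, pin-dosed with compounds and incubated 16 h. Luciferase reagent was then added, and end-point luminescence was read after 10 min at room temperature.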

Test [16] is described as follows: Cytotoxicity counterscreen for inhibitors of SARS-CoV-2 cell entry (AID 1645845). Also: nearly all actives have a fitted effect of over 50% in size. As to activity change, negative = cytotoxicity: % is scaled to controls: 0 for no effect and ±100 for the full control effect. The method in brief: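 After a 15 min room-temperature ATPLite 1step step, luminescence reflected ATP remaining in HEK293-ACE2 cells exposed to compound for 1 h plus 48 h at 37 C, with percent activity set by cell and no-cell controls.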
Test [17] can be described thus: Primary qHTS to identify inhibitors of SARS-CoV-2 cell entry (AID 1645846). Also: nearly all actives have a fitted effect of over 45% in size. Particulars: activity change, negative = inhibition: at 57.1 µM (top of the series) unless noted. The method in brief: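 Data are normalized to wells receiving SARS-CoV-2-S pseudoparticles and those given bald particles. Entry signal was luciferase luminescence in stable hACE2 Expi293F cells, 48 hr post-infection, after 1 hr compound pretreatment.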

The target of test [18] is Luciferin 4-monooxygenase (Photinus pyralis) (UniProt P08659). Briefly: Biochemical firefly luciferase enzyme assay for NPC (AID 624030; active = well fitted curve in the direction sought with a large enough effect; an effect the other way counts as inactive or inconclusive;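 also: purified P. pyralis luciferase at 10 nM with luciferin and ATP substrate; 0% = DMSO and -100% = full luciferase inhibition by PTC124 control; nearly all actives have a fitted effect of over 70% in size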). The method in brief:
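Counter-screen for direct inhibition of the luciferase enzyme by approved-drug library compounds, run at 10 nM enzyme in 50 mM Tris acetate (final). Luminescence was read within 5 min of enzyme-buffer addition and normalized to PTC124 versus DMSO (0%).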

Test [19] concerns the target Alpha-galactosidase (Coffea arabica) (UniProt Q42656). Briefly: Counterscreen for Glucocerebrosidase Inhibitors: qHTS Assay for Coffee Bean alpha-Galactosidase at pH 5.9 (AID 998; active = well fitted curve in the direction sought with a large enough effect; an effect the other way counts as inactive or inconclusive;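 also: plate controls were uninhibited enzyme for no effect and no-enzyme basal signal for full effect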). The method, boiled down: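 In 50 mM citric acid pH 5.9 with 0.005% Tween-20, coffee bean enzyme hydrolyses 80 uM 4-MU alpha-D-galactopyranoside over 20 min at RT. Activity is normalized to controls; AC50 comes from Hill-modelled concentration-response data.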

Test [20] is described as follows: KB-8-5-11 P-gp reporter qHTS against the NCATS DSHEA and TCM libraries (AID 1919977; active = well fitted curve in the direction sought with a large enough effect; an effect the other way counts as inactive or inconclusive; also: 0% is about no effect). The method, boiled down:
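Cells were seeded, allowed ~4 h to attach, dosed by pin tool (substance titrations), incubated ~72 h at 37C, then lysed with CellTiter-Glo for 30 min at room temperature before luminescence reading.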

Chain of Luciferin 4-monooxygenase (Photinus pyralis) (P08659 whole entry, looked up): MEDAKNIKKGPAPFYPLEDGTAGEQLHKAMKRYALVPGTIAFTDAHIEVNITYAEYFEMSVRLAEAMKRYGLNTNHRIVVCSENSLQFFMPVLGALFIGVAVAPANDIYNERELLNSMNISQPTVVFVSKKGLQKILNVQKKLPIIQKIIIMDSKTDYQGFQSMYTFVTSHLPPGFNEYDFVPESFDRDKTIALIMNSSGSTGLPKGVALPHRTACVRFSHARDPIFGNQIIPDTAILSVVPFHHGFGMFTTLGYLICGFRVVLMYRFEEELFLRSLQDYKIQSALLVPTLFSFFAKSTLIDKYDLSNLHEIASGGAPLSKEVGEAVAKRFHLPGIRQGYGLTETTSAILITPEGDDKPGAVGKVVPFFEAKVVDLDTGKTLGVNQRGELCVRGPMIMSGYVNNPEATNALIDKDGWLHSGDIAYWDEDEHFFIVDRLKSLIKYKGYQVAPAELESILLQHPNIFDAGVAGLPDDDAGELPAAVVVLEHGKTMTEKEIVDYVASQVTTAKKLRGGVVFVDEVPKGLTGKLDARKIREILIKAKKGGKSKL

Compound `CC(=O)O[C@H]1C[C@@H]2CC[C@H]3[C@H]4C[C@H]([N+]5(C)CCCCC5)[C@@H](OC(C)=O)[C@@]4(C)CC[C@@H]3[C@@]2(C)C[C@H]1[N+]1(C)CCCCC1` showed a parasite growth, % of DMSO control in test [1] of 73.3%. For the same compound, the parasite growth remaining, % of DMSO control (lower = more inhibition) in [2] was found to be 88%. This compound also registered a parasite growth, % of control (lower = inhibition) in test [3] of 58.4%. This compound returned a growth, % of control in test [4] of 72.7%. Further, the Potency entry in [5], in test [6], in test [7], in test [8], in [9] and in test [11] was “inactive” in each case. The compound was classed as inactive in test [10] and in [12].
Take `Nc1cc(Cl)c(NC2=NCCN2)c(Cl)c1`: the call in test [13], in [15], in test [10] and in test [12] was inactive. Moreover, the Potency result in [14], in [5], in [6], in test [7], in [8] and in [9] was “inactive” throughout. Moreover, the Potency entry in test [11] and in [16] was “inactive” in each case. Also, the activity change, negative = inhibition in [17] is -17%.
Turning to `Nc1ncnc2c1ncn2[C@@H]1O[C@H](COP(=O)(O)OP(=O)(O)OP(=O)(O)O)[C@@H](O)[C@H]1O`, the Potency entry in test [18], in test [5], in test [6], in test [7] and in test [8] was “inactive” in each case. For the same compound, the outcome in test [9] is “inactive [at 0.573 µM]”. Besides, the activity change, negative = cytotoxicity is -18.7% [at 0.573 µM] (inactive) in test [10], -8.27% [at 0.573 µM] (inactive) in [12] and -13.7% [at 0.702 µM] (inactive) in [16]. Further, the activity change, negative = inhibition in test [11] is -11.5% [at 0.573 µM] (inactive).
Take `NCCCC(=O)O`: the outcome in test [13] and in [19] was inactive. Also, the Potency entry in test [5], in test [6], in [7], in [8] and in [9] was “inactive” throughout.
As for `CO[C@H]1[C@@H](O)[C@H](N)[C@@H](O[C@H]2O[C@H]([C@H](C)N)CC[C@H]2N)[C@H](O)[C@@H]1N(C)C(=O)CN`, the Potency entry in test [5], in [6], in test [7], in test [8], in test [11] and in test [16] was “inactive” in each case. Moreover, the result in test [10] and in test [12] was inactive. The activity change, negative = inhibition in [17] was -5.5%.
As for `CC(C)(CO)[C@@H](O)C(=O)NCCC(=O)O`, the Potency entry in test [5], in test [6], in test [7], in test [8], in [11] and in [16] was “inactive” each time. Besides, the outcome in test [10], in [12] and in [20] was inactive.
In the case of `CCC(=O)NCC[C@@H]1CCc2ccc3c(c21)CCO3`, the Potency entry in test [5], in [6], in test [7], in test [8], in test [11] and in test [16] was “inactive” each time. The compound was classed as inactive in test [10] and in test [12]. The activity change, negative = inhibition in [17] is -26.7%.

The values are drawn from PubChem BioAssay (NCATS).
